Inhibition data for 101 compounds are collected here from PubChem BioAssay AID811 (The Scripps Research Institute Molecular Screening Center, 2007).

About 10 (0.06%) of roughly 16,000 compounds were called active. Cut-off read from the data, not from the text of the source: active = inhibition above about 45%; inactive = the rest. For the sample, actives were picked, then their nearest neighbours and some compounds at random.

What is called inhibition is the drop in the measured response relative to a control, in per cent.

Toll-like receptor 4 (Homo sapiens), sequence (O00206 whole entry, looked up): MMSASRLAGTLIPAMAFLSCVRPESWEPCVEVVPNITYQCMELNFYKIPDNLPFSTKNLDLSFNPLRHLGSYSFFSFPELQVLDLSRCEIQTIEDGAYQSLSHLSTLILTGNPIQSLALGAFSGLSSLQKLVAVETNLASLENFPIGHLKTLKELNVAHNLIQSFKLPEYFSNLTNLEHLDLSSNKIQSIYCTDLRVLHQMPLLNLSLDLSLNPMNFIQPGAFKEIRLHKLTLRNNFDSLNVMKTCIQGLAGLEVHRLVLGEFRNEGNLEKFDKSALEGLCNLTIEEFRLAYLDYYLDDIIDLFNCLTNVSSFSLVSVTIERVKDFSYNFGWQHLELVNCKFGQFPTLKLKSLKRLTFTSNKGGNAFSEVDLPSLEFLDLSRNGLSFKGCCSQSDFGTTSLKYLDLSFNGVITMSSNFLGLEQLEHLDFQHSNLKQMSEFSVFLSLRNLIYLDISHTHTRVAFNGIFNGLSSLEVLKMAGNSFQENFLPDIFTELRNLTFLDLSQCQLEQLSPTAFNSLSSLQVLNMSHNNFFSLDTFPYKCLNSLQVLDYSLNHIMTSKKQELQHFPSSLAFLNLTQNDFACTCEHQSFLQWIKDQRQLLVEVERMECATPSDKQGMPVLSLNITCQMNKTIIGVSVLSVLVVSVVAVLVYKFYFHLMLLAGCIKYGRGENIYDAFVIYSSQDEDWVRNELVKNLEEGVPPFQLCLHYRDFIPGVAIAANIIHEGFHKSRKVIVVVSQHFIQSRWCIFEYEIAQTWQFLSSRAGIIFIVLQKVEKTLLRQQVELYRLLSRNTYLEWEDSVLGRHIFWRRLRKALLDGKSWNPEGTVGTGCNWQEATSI

The test addresses Toll-like receptor 4 (Homo sapiens) (UniProt O00206). The test can be described thus: blocks binding of human TLR4 to MyD88 (AID 811). The following applies: Cell-based TLR4-MyD88 binding inhibition assay; at 10 µM; stronger effect = higher value.
Consider `Cc1ccc(CC(=O)c2cccnc2)cc1`, for which the inhibition was 3.89% (inactive).
The same measure for `CC(C)CC(F)Cc1cnc(=O)[nH]c1` (stereo unspecified): -2.36% (inactive); for `FC(F)(F)c1ccc(-n2cn[nH]c2=S)cc1`: -1.09% (inactive); for `O=C(OCc1ccco1)c1cnc(Nc2ccc(OC(F)(F)F)cc2)nc1C(F)(F)F`: 11.4% (inactive).
Next, `O=c1[nH]c2ccccc2s1`: 2.88% (inactive); `O=C(CCc1ccc(O)cc1)N/N=C/c1cc(Cl)cc(Cl)c1O`: -1.07% (inactive).
As to `CC(=O)OC1=CCC2C3CC[C@@]4(C)CC(OC(C)=O)CCC4(C)C3C(OC(C)=O)CC12C` (stereo partly specified), the inhibition is 5.37% (inactive).
With `Cc1noc(C)c1S(=O)(=O)Nc1cc(C(F)(F)F)ccc1N1CCOCC1`, the inhibition is 3.25% (inactive).
The same measure for `CCOC(=O)Cn1cc(Cl)ccc1=O`: -0.56% (inactive).
Next, `CC(=O)OCc1ccc(COC(C)=O)c(OC(C)=O)c1OC(C)=O`: -11.5% (inactive); `N#CC(Cc1ccccc1)Sc1ccccc1` (stereo unspecified): 5.75% (inactive).
Next, `Clc1cncc(Cl)c1N/N=C/C1CC2C=CC1C2` (stereo unspecified): 5.74% (inactive); `N#CCSc1ccc2ccccc2c1`: -1.93% (inactive).
In the case of `N#Cc1c(-c2cccs2)oc(-n2cccc2)c1-c1cc(Br)cs1`, the inhibition is 6.38% (inactive).
The same measure for `Cc1cc(NC(=O)c2cc(-c3ccccc3)c(C(F)(F)F)s2)no1`: -1.45% (inactive); for `Cc1ccc2sc(NC(=O)NC(=O)c3c(Cl)cccc3Cl)nc2c1`: -10.8% (inactive); for `CCOC(=O)c1ccc2nc(C(F)(F)F)cc(N3CCN(Cc4ccccc4)CC3)c2c1`: 3.69% (inactive).
Consider `CC1=NCCNC(C)=C1N1CCOCC1`, for which the inhibition was 2.33% (inactive).
The same measure for `O=C(NC(=O)c1ccno1)Nc1ccccc1Cl`: -1.38% (inactive); for `FC(F)(F)c1ccc(Cl)c(NC(=S)NN=C2CCCCCC2)c1`: 0.56% (inactive); for `Cc1onc(-c2ccccc2)c1CNS(=O)(=O)c1ccc(-c2ccccn2)s1`: -0.5% (inactive).
The same measure for `c1ccc(-n2cccc2)c(N2CCCCC2)c1`: -11.1% (inactive); for `CCOc1cc(-c2cccs2)nc(N)n1`: 1.81% (inactive); for `Cc1cc(/C(N)=N/OC(=O)c2cccs2)c(-c2ccccc2)o1`: 3.39% (inactive).
Next, `Cc1onc(-c2ccccc2)c1C(=O)Nc1ccc(/C(C#N)=C/c2ccccn2)cc1`: -8.57% (inactive); `Cc1ccc(N(C)NC(=O)Nc2ccc(Cl)cc2)nn1`: 12.1% (inactive); `CCCCc1ccc(S(N)(=O)=O)cc1`: -0.44% (inactive).
Take `NS(=O)(=O)c1cc(Br)ccc1I`: the inhibition was -0.48% (inactive).
The same measure for `CCCc1nc(N)ncc1C(=O)OCC`: -3.52% (inactive); for `N/C(=N\OC(=O)c1ccc(Cl)cc1)c1cccc(CS(=O)(=O)c2ccccn2)c1`: -5.81% (inactive).
Take `CCOC(=O)CNC(=O)c1ccc(-c2cccc([N+](=O)[O-])c2)o1`: the inhibition was 2.51% (inactive).
Next, `CN(C(=O)Nc1ccc(Cl)cc1)n1cnc2ccccc2c1=O`: -8.6% (inactive).
Next, `CCOCCOCCN(CC)c1ccc(N=Nc2c(C#N)cc([N+](=O)[O-])cc2C#N)c(NC(C)=O)c1`: -2.49% (inactive).
The same measure for `Nc1c(-c2nnc(SCC(=O)c3ccccc3)o2)cnn1-c1ccccc1`: -5.52% (inactive).
Turning to `CC(CC(=O)O)Oc1ccc(Cl)cc1[N+](=O)[O-]` (stereo unspecified), the inhibition was -0.53% (inactive).
Next, `CSc1nc(N/C=C(\C#N)C(=O)c2cccs2)n2nc(C)cc2n1`: -2.59% (inactive); `O=C1C2C3C=CC(O3)C2C(=O)N1OCc1ccc(OC(F)(F)F)cc1` (stereo unspecified): 4.1% (inactive); `CS/C(=N\S(=O)(=O)c1ccccc1)NNc1ccccc1`: -1.96% (inactive).
Next, `c1csc(-c2ccc(-c3ccon3)s2)c1`: -1.22% (inactive).
Regarding `CCOC(=O)c1cc(Sc2ccccc2N)cc(C(=O)OCC)n1`, the inhibition is -13.8% (inactive).
The same measure for `N/C(=N\S(=O)(=O)c1ccc(Cl)cc1)N1CCOCC1`: -3.11% (inactive); for `O=C(O)c1onc2ccccc12`: -3.17% (inactive); for `OCCNc1nc2ccccc2[nH]1`: -3.29% (inactive).
The same measure for `CC(C)[C@H]1COC(c2cccc(C3=N[C@@H](C(C)C)CO3)n2)=N1`: 5.5% (inactive); for `Oc1[nH]c2ccc(F)cc2c1N=NC(=S)NC1CC2C=CC1C2` (stereo unspecified): -1.4% (inactive); for `CSc1nc(N)c2ccccc2n1`: -9.58% (inactive).
The same measure for `O=C(O)CCC(=O)Nc1ccccc1`: 0.27% (inactive); for `O=C(Nc1ccc(I)cc1Cl)C(=S)NCc1cccs1`: 3.66% (inactive).
On to `O=C(O)CCC(=O)Nc1ccc2c(c1)OCCCO2`, for which the inhibition was -5.34% (inactive).
The same measure for `Cn1cc(C(=O)Nc2ccc(F)c(Cl)c2)c(N)n1`: -11.3% (inactive); for `CC(C)CCOS(=O)(=O)c1ccc2c(c1)Cc1cc(S(=O)(=O)OCCC(C)C)ccc1-2`: 4.69% (inactive); for `O=c1cc(-c2ccccc2)sc2ccc(Cl)cc12`: 5.03% (inactive).
The same measure for `CC(C)S(=O)(=O)/C(C#N)=C/NN1CCOCC1`: -3.92% (inactive); for `CCOC(=O)CN1C(=O)/C(=C\c2ccc(C)o2)N=C1c1ccccc1`: 0.42% (inactive); for `N/C(=N\OC(=O)c1ccc([N+](=O)[O-])o1)c1ccc(OCc2ccc(Cl)cc2)c(Cl)c1`: -0.21% (inactive).
Next, `NC(=O)c1ccccc1OCCOc1ccccc1C(N)=O`: -25.3% (inactive); `Cc1cc2c(cn1)C(=O)c1ccccc1-2`: -3.73% (inactive).
With `COc1ccc(/C=N/Nc2nc(C)cc(=O)[nH]2)c(OC)c1`, the inhibition is -3.66% (inactive).
The same measure for `Cc1ccc2c(c1)C(=O)C(=O)S2`: 6.48% (inactive); for `Fc1cccc(Cl)c1CSc1nccn1-c1cccnc1`: 5.59% (inactive).
The same measure for `CN(C)c1cc(-c2cc(Cl)sc2Cl)oc(=O)c1Cl`: -4.82% (inactive); for `CN(C)C(=O)Nc1ccc(C(C)(C)C)cc1`: -8.78% (inactive); for `CC(=O)c1ccc(C#Cc2ccccc2)cc1`: -5.26% (inactive).
The same measure for `N#CCc1ccc(OC(=O)c2cccnc2)cc1`: -3.47% (inactive); for `FC(F)(F)c1csc(N/N=C/c2ccccc2Cl)n1`: -1.14% (inactive); for `Cc1nn(C)c(C)c1Sc1nccc(-c2cccnc2)n1`: -8.01% (inactive).
`O=C(CSc1c(F)c(F)c(C(=O)O)c(F)c1F)Nc1cccc(C(F)(F)F)c1`: the inhibition is 7.76% (inactive).
For `CCOC(=O)Cc1nnc(-c2ccc(Cl)cc2)o1`, the inhibition is -0.7% (inactive).
Next, `O=C(Nc1ccccc1C(=O)NCc1c(F)cccc1Cl)c1ccccc1Cl`: 2.65% (inactive); `N#CCCN(CCc1ccccn1)S(=O)(=O)c1ccc2c(c1)CCO2`: 3.85% (inactive); `O=C(N/N=C/c1ccc(Cl)cc1Cl)/C(=C/c1cccs1)NC(=O)c1ccccc1`: -7.21% (inactive).
Next, `N/C(Cc1ccc(F)cc1F)=N\OC(=O)c1cccc(C(F)(F)F)c1`: 2.07% (inactive); `CCOC(=O)c1sc(SC)c(-c2ccccc2)c1N`: 2.9% (inactive); `Cn1cccc1-c1n[nH]c(=S)n1-c1ccc(Cl)cc1Cl`: 9.51% (inactive).
Next, `COC(=O)CCN1CCc2cc(N=Nc3ccc(C(F)(F)F)cc3)ccc21`: 3.28% (inactive).
Consider `O=C(NCc1ccccc1)c1cc2sccc2s1`, for which the inhibition is 3.11% (inactive).
Next, `Cc1ccccc1NC(=O)NCc1ccco1`: 0.5% (inactive); `O=C(Oc1ccccc1N1CCCCC1)c1sc2ccccc2c1Cl`: 4.69% (inactive); `O=C(O)CC1(CC(=O)NCc2ccco2)CCCCC1`: -10.3% (inactive).
The same measure for `O=S(=O)(CCN1CCC(C(F)(F)F)CC1)c1ccccc1`: -7.12% (inactive); for `Cc1cc(NCc2cccnc2)no1`: -4.99% (inactive).
The same measure for `Cc1nc(C(=O)NNC(=S)Nc2ccccc2C(F)(F)F)cs1`: -3.73% (inactive).
As for `O=[N+]([O-])c1ccc2c(c1)CCN2S(=O)(=O)c1ccccc1`, the inhibition was -5.05% (inactive).
Next, `Cc1nnsc1C(=O)N/N=C/c1ccccc1Cl`: -4.11% (inactive).
As to `O=c1oc2c3ccccc3c3oc(=O)sc3c2s1`, the inhibition was 50.3% (active).
The same measure for `NC(=O)c1c(C(F)(F)F)cc(C(F)(F)F)cc1C(F)(F)F`: -6.47% (inactive); for `Cc1cc(S(=O)(=O)Oc2ccc(OCc3ccccc3)cc2)c(C)cc1Cl`: 9.02% (inactive).
The same measure for `Cc1ccc(C(=O)N2CCN(c3cccc4[nH]ccc34)CC2)cc1`: -3.77% (inactive); for `CCOc1ccc(C(N)=O)c(SCC(=O)O)c1`: -4.29% (inactive).
Next, `N#Cc1nc(-c2ccccc2)c(-c2ccccc2)nc1C#N`: 9.3% (inactive); `NC(=O)c1cccc2c1OCCO2`: 10.1% (inactive); `CC(=O)Nc1ccc(C)cc1N=Cc1ccncc1`: -3.13% (inactive).
Regarding `CN(C)c1cccc2c1c(NC(=O)Nc1ccc(OCc3ccccc3)cc1)nn2C`, the inhibition is -5.12% (inactive).
The same measure for `CN(C)C(=S)Nc1ccc(Br)cc1Cl`: -2.8% (inactive).
Next, `O=S(=O)(Nc1ccc2[nH]ccc2c1)c1cccs1`: 14.7% (inactive).
For the compound `O=c1[nH]c2cc(Cl)c(Cl)cc2n1-c1ccncc1`, the inhibition was -5.56% (inactive).
The same measure for `CC(=O)c1nnc2cc(C)nn2c1C`: 3.88% (inactive).
Next, `C/C(=N\O)C(C)(C)Nc1ccc(C(C)(C)C)cc1`: 0.91% (inactive); `O=[N+]([O-])c1ccc(N2CCC2)cc1`: 8.05% (inactive).
For the compound `COc1cccc(OCc2ccccc2)c1C#N`, the inhibition is -5% (inactive).
On to `Cc1noc(C)c1S(=O)(=O)N1CCN(C2c3ccccc3-c3ccccc32)CC1`, for which the inhibition is -0.47% (inactive).
